ELG1 repair inh: blocks ELG1-dependent DNA repair in HEK293T cells; Potency, µM (doses to about 46.1 µM), for inactives: top-dose activity change, negative = inhibition, most hits filed as inhibitors; AID 504467; 330,000 tested, 2.3% active; HEK293T ELG1-luciferase reporter, luminescence, 16 h; DNA damage induced by 5-fluorouridine; further: on the % scale 0 is the no-effect control and ±100 the full control effect; nearly all actives have a fitted effect of over 55% in size
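Quantitative HTS, concentration-response format. 2,000 cells/well co-treated with 5-fluorouridine and compound, 16 hr in 5% CO2 at 37 °C; ONE-Glo luminescence read after 30 min.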
Rab9 prom act: activates the Rab9 promoter; Potency, µM (series often up to 9.22 µM), for the others: at the top dose activation, negative = inhibition, usual class: activators; AID 485297; Huh7 Rab9 promoter-luciferase reporter, luminescence, 24 h; 320,000 tested, 2.8% active; further: % of control where 0% means no effect; nearly all actives have a fitted effect of over 60% in size
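Luciferase signal after 10 min detection reagent at ambient indicates Rab9 promoter upregulation; stably transfected Huh7 cells were treated 24 h with compound in DMSO at 37 °C, 5% CO2.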
SMN2 splice enh: enhancers of SMN2 splice variant expression. HEK293 SMN2-luciferase splicing reporter, luminescence, 30-36 h. Potency, µM (series often up to 46.1 µM), inactives show at the highest dose activity change, positive = activation, hits mostly activators. 210,000 tested, 2.8% active; further: % of control where 0% means no effect; nearly all actives have a fitted effect of over 55% in size
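HEK293 cells carry an SMN2 […]–luciferase reporter in which exon 7 inclusion puts luciferase in frame. Cells were plated 10-12 h before compound addition, then incubated 30-36 h at 37C. ONE-Glo luminescence was read; sodium butyrate at 4.5 mM final served as control.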
ELG1 genotox: induces genotoxicity in HEK293T cells with luciferase-tagged ELG1; 330,000 tested, 1.3% active; HEK293T ELG1-luciferase reporter, luminescence, 16 h; Potency, µM (doses to about 46 µM), for the others: top-dose activity change, positive = activation, hits mostly activators; further: % of control where 0% means no effect; nearly all actives have a fitted effect of over 60% in size
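DMSO vehicle served as control against compound-treated ELG1-luciferase HEK293T cells; exposure lasted 16 hr at 37 °C and 5% CO2, followed by ONE-Glo luminescence detection after 30 min.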
FLuc counter: counter-screen for miR-21 project: firefly luciferase inhibitors or activators. P08659. Potency, µM (highest dose often 57.5 µM), for inactives: at the top dose activity change, negative = inhibition, actives largely listed as inhibitors. 360,000 tested, 6.9% active. purified FLuc, Km substrates, luminescence inhibition;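 further: plate controls were vehicle for no effect and reference inhibitor for full effect; nearly all actives have a fitted effect of over 55% in size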
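Purified P. pyralis luciferase (10nM final) with 10uM D-luciferin and 10uM ATP (Km levels) in 50mM Tris acetate pH 7.5, 10mM Mg acetate, 0.01% Tween-20, 0.05% BSA; qHTS 6-point titration, ~60 µM downward; luminescence read.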
NPC1 prom act: NPC1 promoter activation. Huh7 NPC1 promoter luciferase reporter, 24 h. Potency, µM (titrated, usually from 9.22 µM), for inactives: top-dose activation, usual class: activators. 320,000 tested, 2.4% active. AID 485313; further: % of control where 0% means no effect; nearly all actives have a fitted effect of over 60% in size
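Huh7 reporter cells (NPC1 promoter driving luciferase) are dosed with compound for 24 h at 37 °C, 5% CO2; luciferase detection reagent is then added and luminescence measured after 10 min at ambient temperature.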
ELG1 FLuc counter: luciferase inhibition in cell-free luciferin readout for ELG1 hits; shares compounds with ELG1 repair inh; cell-free firefly luciferase luminescence counter-screen, ViewLux; Potency, µM (top dose mostly 46.1 µM), for the others: at the highest dose activity change, negative = inhibition, most hits filed as inhibitors; 350 tested, 3% active; AID 624247; further: on the % scale 0 is the no-effect control and ±100 the full control effect
ELG1-Luc inh: inhibits ELG1-dependent DNA repair in HEK293T cells, confirmed; shares compounds with ELG1 repair inh; HEK293T ELG1-luciferase levels, luminescence; cells co-treated with 5-fluorouridine; Potency, µM (highest dose often 46.1 µM), without a hit: at the highest dose activity change, negative = inhibition, usual class: inhibitors; 670 tested, 68% active; further: on the % scale 0 is the no-effect control and ±100 the full control effect; nearly all actives have a fitted effect of over 55% in size
Target sequence (Q96QE3 whole entry, looked up): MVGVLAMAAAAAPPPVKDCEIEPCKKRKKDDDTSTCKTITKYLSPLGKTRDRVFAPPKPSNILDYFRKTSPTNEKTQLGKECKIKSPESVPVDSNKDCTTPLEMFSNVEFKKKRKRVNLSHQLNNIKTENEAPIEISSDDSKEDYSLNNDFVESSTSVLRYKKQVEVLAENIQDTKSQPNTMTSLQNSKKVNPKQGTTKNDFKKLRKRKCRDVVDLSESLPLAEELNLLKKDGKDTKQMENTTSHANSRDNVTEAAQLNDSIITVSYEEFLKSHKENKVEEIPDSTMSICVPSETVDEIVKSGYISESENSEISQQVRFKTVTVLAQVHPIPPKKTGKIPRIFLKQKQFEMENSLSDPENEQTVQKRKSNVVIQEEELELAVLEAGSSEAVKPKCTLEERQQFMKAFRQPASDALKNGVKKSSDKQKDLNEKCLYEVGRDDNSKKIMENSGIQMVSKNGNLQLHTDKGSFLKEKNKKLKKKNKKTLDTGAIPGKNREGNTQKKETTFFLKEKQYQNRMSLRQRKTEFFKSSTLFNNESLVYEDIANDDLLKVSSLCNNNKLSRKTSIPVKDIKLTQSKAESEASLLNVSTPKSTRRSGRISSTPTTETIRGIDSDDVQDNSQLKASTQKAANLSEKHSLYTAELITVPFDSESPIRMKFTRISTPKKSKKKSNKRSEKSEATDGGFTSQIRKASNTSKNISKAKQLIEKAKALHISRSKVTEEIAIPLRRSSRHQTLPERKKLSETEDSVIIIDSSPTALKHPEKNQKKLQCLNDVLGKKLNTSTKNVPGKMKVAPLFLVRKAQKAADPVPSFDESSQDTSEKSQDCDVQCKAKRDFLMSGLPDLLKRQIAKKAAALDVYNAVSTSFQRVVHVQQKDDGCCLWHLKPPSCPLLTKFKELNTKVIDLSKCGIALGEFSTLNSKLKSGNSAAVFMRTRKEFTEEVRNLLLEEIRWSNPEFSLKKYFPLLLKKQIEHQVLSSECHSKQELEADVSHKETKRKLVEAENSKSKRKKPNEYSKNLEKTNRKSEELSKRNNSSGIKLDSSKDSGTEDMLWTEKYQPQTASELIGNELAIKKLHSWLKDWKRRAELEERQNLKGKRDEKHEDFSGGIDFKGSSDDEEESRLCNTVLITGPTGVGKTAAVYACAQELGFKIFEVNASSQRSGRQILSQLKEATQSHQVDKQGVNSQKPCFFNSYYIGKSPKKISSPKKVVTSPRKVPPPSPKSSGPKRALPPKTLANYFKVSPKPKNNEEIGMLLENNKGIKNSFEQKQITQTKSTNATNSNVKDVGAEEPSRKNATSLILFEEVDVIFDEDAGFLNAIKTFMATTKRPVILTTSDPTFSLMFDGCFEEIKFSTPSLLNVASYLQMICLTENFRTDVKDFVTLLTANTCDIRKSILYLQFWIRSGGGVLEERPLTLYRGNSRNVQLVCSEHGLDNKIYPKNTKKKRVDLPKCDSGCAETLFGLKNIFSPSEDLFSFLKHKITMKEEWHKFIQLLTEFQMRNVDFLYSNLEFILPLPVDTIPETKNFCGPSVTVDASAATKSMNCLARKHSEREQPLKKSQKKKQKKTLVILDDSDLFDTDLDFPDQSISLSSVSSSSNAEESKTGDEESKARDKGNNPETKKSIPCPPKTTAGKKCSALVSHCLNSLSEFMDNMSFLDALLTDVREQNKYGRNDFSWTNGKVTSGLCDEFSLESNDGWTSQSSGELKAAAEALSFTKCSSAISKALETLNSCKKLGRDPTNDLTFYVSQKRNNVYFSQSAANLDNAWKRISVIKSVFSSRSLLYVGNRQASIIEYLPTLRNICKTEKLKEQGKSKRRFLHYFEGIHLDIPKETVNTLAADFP
ELG1-Luc MMS: confirmation of human ELG1 repair inhibitors, MMS stimulated; HEK293T luciferase-tagged ELG1 level, MMS stimulated; shares compounds with ELG1 repair inh; AID 624249; 670 tested, 53% active; Potency, µM (highest dose often 46.1 µM), inactives show at the top dose activity change, negative = inhibition, hits mostly inhibitors; further: on the % scale 0 is the no-effect control and ±100 the full control effect; nearly all actives have a fitted effect of over 60% in size
ELG1 5FU viab: confirmation of ELG1 repair inhibitors: viability with 5FU; shares compounds with ELG1 repair inh; cell viability with 5-FU, ELG1-dependent repair; Potency, µM (top dose mostly 46.1 µM), inactives show at the highest dose activity change, negative = viability loss, hits mostly cytotoxic; 670 tested, under 10 active; AID 624250;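 further: ELG1-luc HEK293T cells cotreated with 5-fluorouridine at 10 µM final; viability measured 16 h after compound addition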
ELG1 MMS viab: confirmation of ELG1 repair inhibitors: viability with MMS; shares compounds with ELG1 repair inh; Cell viability with MMS, ELG1-dependent DNA repair; Potency, µM (top dose mostly 46.1 µM), without a hit: at the highest dose activity change, negative = viability loss, hits mostly cytotoxic; 670 tested, 33% active; AID 624251;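 further: ELG1-luc HEK293T cells co-treated with 10 µM MMS; viability read 16 h after compound addition; on the % scale 0 is the no-effect control and ±100 the full control effect; nearly all actives have a fitted effect of over 60% in size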
Cell viab unstim: counter-screen for ELG1 repair inhibitors: unstimulated cell viability; shares compounds with ELG1 repair inh; cell viability counter-screen, unstimulated, luminescence; Potency, µM (series often up to 45.9 µM), for the others: top-dose activity change, negative = loss of viability, actives largely listed as cytotoxic; 900 tested, 8% active; AID 624252;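 further: compound exposure lasted 16 hours before reading; on the % scale 0 is the no-effect control and ±100 the full control effect; nearly all actives have a fitted effect of over 55% in size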
FLuc enzyme: inhibits purified firefly luciferase, counter-screen for ELG1 hits | shares compounds with ELG1 repair inh | purified firefly luciferase, luminescence counter-screen | Potency, µM (titrated, usually from 57.5 µM), for inactives: top-dose activity, negative = inhibition, actives largely listed as inhibitors | 350 tested, 10% active | AID 624253; further: on the % scale 0 is the no-effect control and ±100 the full control effect
Active calls of the source: *; ? = inconclusive; / = no result shown; [ ] = remark or other dose. Most compounds without a hit are left out; they make up all but 9.2% or so of the library. The call rests on the fitted dose curve; in most records, active means well fitted curve in the direction sought with a large enough effect; inconclusive means small, poorly fitted or top-dose-only effect, or another doubt; inactive means no such curve, though single readings can be large; an effect the other way counts as inactive or inconclusive. Potency means the concentration at half of the fitted maximal effect.

SMILES | ELG1 repair inh | Rab9 prom act | SMN2 splice enh | ELG1 genotox | FLuc counter | NPC1 prom act | ELG1 FLuc counter | ELG1-Luc inh | ELG1-Luc MMS | ELG1 5FU viab | ELG1 MMS viab | Cell viab unstim | FLuc enzyme
CCc1ccc(OCC(=O)Nc2ccc(-c3nc4ccccc4o3)c(O)c2)cc1 | ? | 3.5µM* | ? | ? | 10% | 2µM* | 15% | / | / | / | / | -2% | 1%
Cc1ccc(S(=O)(=O)N2CCOCC2)cc1NC(=O)COc1cccc(Oc2ccccc2)c1 | ? | 5% | / | -29% | -3% | 1% | / | / | / | / | / | / | /
Cc1ccc(NC(=O)CCc2nnc3ccc(N4CCC(C)CC4)nn23)nc1 | 2.9µM* | -7% | / | 5% | 0% | -4% | / | 4.4µM* | 29% | ? | 0% | ? | /
O=C(/C=C/c1ccc(Cl)cc1)NC(=S)Nc1ccc(C(=O)O)cc1 | -4% | -3% | / | 5% | -19% | -4% | / | / | / | / | / | / | /
COc1ccc(N2C(=O)C(CC(=O)Nc3ccccc3)N(Cc3ccccn3)C2=S)cc1 (stereo not given) | 2% | -9% | 0% | 6% | 3% | -7% | / | / | / | / | / | / | /
Clc1ccc(-c2cnnc(-c3ccccn3)n2)cc1 | ? | / | / | 21µM* | / | / | / | / | / | / | / | -1% | /
COc1ccc(CNC(=O)CCSc2nc(-c3ccc4c(c3)OCO4)cc(C(F)(F)F)n2)cc1 | 3.3µM* | 2% | -7% | 7% | -3% | 5% | / | 7.9µM* | 2% | ? | -3% | 0% | /
COc1ccc(C2=Nn3c(nnc3-c3ccncc3)SC2)cc1OC | ? | -5% | 10µM* | 15% | 1% | -3% | 32% | 7.9µM* | -17% | ? | 6% | -6% | -2%
CCc1ccc(Nc2n[n+](C)c(-c3ccncc3)s2)cc1 | 29% | -2% | / | 1% | -10% | 1% | / | / | / | / | / | / | /
CCc1ccc(NC(=O)CNC(=O)c2nn(-c3ccc(OC)cc3)c(=O)c3ccccc23)cc1 | -14% | -11% | / | -12% | 3% | -4% | 1% | 14µM* | 16% | ? | -3% | ? | -9%
COc1ccc(COCC(O)CN2CC(C)OC(C)C2)cc1OC (stereo not given) | -2% | -10% | -3% | 1% | 10% | -1% | / | / | / | / | / | / | /
N#C[C@H](C(=O)O)C(c1c(Cl)cccc1Cl)[C@H](C#N)C(=O)O | / | / | -7%[9.22 µM] | / | / | / | / | / | / | / | / | / | /
O=c1c2ccccc2oc2ccc(-c3ccc4cc[nH]c4c3)cc12 | ? | / | / | ? | / | / | 94% | / | / | / | / | ? | 0.41µM*
Cc1cc(OCC(=O)Nc2ccncc2)cc(C)c1Cl | 2.6µM* | 3% | / | 10% | -1% | -7% | / | ? | 2.5µM* | 4% | 2.5µM* | -13% | /
COc1ccc(-c2[nH]ncc2CN2CCCCCCC2)c(OC)c1 | -6% | -2% | / | 0% | 2% | -5% | / | / | / | / | / | / | /
COc1ccc(CCN2C(=O)c3[nH]nc(-c4ccccc4O)c3C2c2ccccc2)cc1OC (stereo not given) | 13µM* | 0% | -17% | -19% | 12% | 0% | / | / | / | / | / | / | /
Cc1ccc(-c2cc(C(F)F)n3ncc(C(=O)Nc4c(C)nn(Cc5c(Cl)cccc5Cl)c4C)c3n2)cc1 | 4.6µM* | -4% | -4% | 4% | 3% | -10% | -4% | 4µM* | 6% | ? | 2% | -5% | -5%
COc1ccccc1NC(=O)N(Cc1ccco1)Cc1cc2ccc(C)c(C)c2[nH]c1=O | 8.2µM* | -7% | -24% | -24% | ? | -21% | 10% | 4µM* | ? | 4% | ? | ? | -17%
O=C(Nc1ccccc1)c1ccc(NCCN2C(=O)CCC2=O)c([N+](=O)[O-])c1 | ? | -1% | -12% | -8% | -1% | 7% | / | / | / | / | / | / | /
COc1cc(-c2cc(C(F)(F)F)n3ncc(C(=O)O)c3n2)cc(OC)c1OC | 4.1µM* | 2% | 10% | 3% | 5% | 0% | / | 7.1µM* | 10% | ? | ? | 12% | /
NC(=O)c1sc2nc3c(c(-c4cccs4)c2c1N)CCCCC3 | 0.82µM* | 13% | -23% | -12% | -6% | 23% | ? | 1.1µM* | 4.5µM* | 2% | -2% | ? | -1%
O=C(CCc1nnc2n(Cc3ccc(Cl)cc3)c(=O)c3ccccc3n12)N1CCN(c2ccccn2)CC1 | 3.7µM* | -4% | / | 0%[9.26 µM] | 2% | -5% | / | 6.3µM* | 22µM* | ? | ? | -10% | /
Cn1cnc2c(F)c(Nc3ccc(Br)cc3Cl)c(C(=O)NOCCO)cc21 | / | / | / | / | / | / | / | / | / | / | / | -25% | /
CN(c1ccccc1)S(=O)(=O)c1ccc(Cl)c(C(=O)Nc2ccncc2)c1 | ? | -7% | / | -7% | / | -8% | / | / | / | / | / | / | /
CN1C(=O)c2ccc(NC(=O)c3ccc(N4CCCCC4)c([N+](=O)[O-])c3)cc2C1=O | 3.7µM* | -7% | -9% | -1% | -2% | -1% | / | 14µM* | 14µM* | ? | ? | -18% | /
COc1ccc(N(CC(=O)Nc2ccc(OC)c(OC)c2)S(=O)(=O)c2ccccc2)cc1Cl | ? | 10% | / | -5% | -1% | -2% | / | / | / | / | / | / | /

From PubChem
